Activity calls are given as the source filed them. How the source made its calls: active means hit-call score of the fitted dose curve at least 0.9, where 1 is the maximum; inactive means score below 0.9.

Assay [1] is described as follows: ATG_PXRE_CIS: Attagene CIS-FACTORIAL HepG2 Assay for human Pregnane X Receptor Element (PXRE) (AID 2282957). Conditions: HepG2 Attagene CIS-FACTORIAL PXRE reporter, mRNA; actives raise or lower the signal. The essentials:
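Using HepG2 transfected with multiple reporter transcription units, endogenous factor-driven transcription was scored as reporter mRNA after 24 h exposure.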

Assay [2] in a line: ATG_RORE_CIS: Attagene CIS-FACTORIAL HepG2 Assay for human RAR-related Orphan Receptor Element (RORE) (AID 2282959). Conditions: HepG2 Attagene cis-factorial RORE reporter, mRNA; actives raise or lower the signal. In short, it runs like this: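 HepG2 cells carrying transiently transfected cis-regulated reporter units; RORE-driven reporter mRNA quantified 24 h post-dosing by RT-PCR, 6-FAM primer extension, HpaI digestion and capillary electrophoresis. Bidirectional fit versus DMSO.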

A short description of assay [3]: ATG_Sox_CIS: Attagene CIS-FACTORIAL HepG2 Assay for human SRY-box transcription factor (SOX) (AID 2282960). The following applies: HepG2 Attagene cis-factorial SOX reporter, mRNA; actives raise or lower the signal. In short, it runs like this: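 HepG2 cells transiently transfected with multiple cis-regulated reporter units, then dosed for 24 h. Reporter mRNA quantified by RT-PCR, fluorescent labelling, HpaI digestion and capillary electrophoresis; bidirectional fit versus DMSO.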

The target of assay [4] is Transcription factor Sp1 (Homo sapiens) (UniProt P08047). Kind of assay: ATG_Sp1_CIS: Attagene CIS-FACTORIAL HepG2 Assay for human Specificity Protein 1 (Sp1) (AID 2282961). The following applies: HepG2 Sp1 cis-reporter transcription, actives raise or lower the signal. The essentials:
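HepG2 cells transiently transfected with multiplexed cis-regulated reporter constructs, chemical exposure 24 h. Reporter mRNA quantified by RT-PCR with capillary electrophoresis; bidirectional fit relative to DMSO.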

The nature of assay [5]: ATG_SREBP_CIS: Attagene CIS-FACTORIAL HepG2 Assay for human Sterol Regulatory Element Binding (SREBP) (AID 2282962). Conditions: HepG2 Attagene cis-factorial SREBP reporter, mRNA; actives raise or lower the signal. In short, it runs like this:
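Endogenous factor activity is measured in HepG2 through multiplexed reporter units under cis-element control. Following a 24 h incubation, reporter transcripts are reverse-transcribed, PCR-amplified and sized by capillary electrophoresis; activity is fitted in both directions relative to DMSO.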

The target of assay [6] is Signal transducer and activator of transcription 3 (Homo sapiens) (UniProt P40763). Kind of assay: ATG_STAT3_CIS: Attagene CIS-FACTORIAL HepG2 Assay for human Signal Transducer and Activator of Transcription 3 (STAT3) (AID 2282963). The following applies: HepG2, Attagene cis-factorial STAT3 reporter transcription; actives raise or lower the signal. The essentials: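 Readout: fluorescent reporter mRNA fragments resolved by capillary electrophoresis. Setup: HepG2 transfected with MRTUs reporting endogenous transcription-factor activity, dosed 24 h. Gain or loss of signal fitted bidirectionally against DMSO control.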

Assay [7] in a line: ATG_TA_CIS: Attagene CIS-FACTORIAL HepG2 Assay for human TA Basal Promoter (AID 2282964). The following applies: HepG2 Attagene CIS-factorial TA basal promoter reporter; actives raise or lower the signal. The essentials: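 Transfected HepG2, 24 h compound exposure; RNA → RT-PCR → FAM primer extension → HpaI cut → CE fluorescence. Gain/loss-of-signal fitted against DMSO negative control. Background-control readout.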

Assay [8] can be described thus: ATG_TCF_b_cat_CIS: Attagene CIS-FACTORIAL HepG2 Assay for human T-Cell-Factor with beta-catenin (TCF/b-cat) (AID 2282965). Conditions: HepG2 TCF/beta-catenin cis-reporter transcription, actives raise or lower the signal. The essentials:
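Cells of the HepG2 line carry transiently transfected reporter units whose promoters respond to endogenous factors. Twenty-four hours post-dosing, reporter mRNA induction is measured by fluorescent RT-PCR and capillary electrophoresis, with DMSO as baseline.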

Assay [9] is described as follows: ATG_TAL_CIS: Attagene CIS-FACTORIAL HepG2 Assay for human TAL Basal Promoter (AID 2282966).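 Further: background control endpoint measuring basal TAL promoter reporter mRNA not a specific factor.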 Conditions: HepG2 Attagene cis-factorial TAL promoter reporter; actives raise or lower the signal. The essentials: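 After 24 hours of chemical exposure, transfected HepG2 cells yielded RNA that was converted to 6-FAM-labelled, HpaI-digested reporter fragments for capillary electrophoresis. Values derive from bidirectional fitting against DMSO controls.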

Chain of Transcription factor Sp1 (Homo sapiens) (P08047 whole entry, looked up): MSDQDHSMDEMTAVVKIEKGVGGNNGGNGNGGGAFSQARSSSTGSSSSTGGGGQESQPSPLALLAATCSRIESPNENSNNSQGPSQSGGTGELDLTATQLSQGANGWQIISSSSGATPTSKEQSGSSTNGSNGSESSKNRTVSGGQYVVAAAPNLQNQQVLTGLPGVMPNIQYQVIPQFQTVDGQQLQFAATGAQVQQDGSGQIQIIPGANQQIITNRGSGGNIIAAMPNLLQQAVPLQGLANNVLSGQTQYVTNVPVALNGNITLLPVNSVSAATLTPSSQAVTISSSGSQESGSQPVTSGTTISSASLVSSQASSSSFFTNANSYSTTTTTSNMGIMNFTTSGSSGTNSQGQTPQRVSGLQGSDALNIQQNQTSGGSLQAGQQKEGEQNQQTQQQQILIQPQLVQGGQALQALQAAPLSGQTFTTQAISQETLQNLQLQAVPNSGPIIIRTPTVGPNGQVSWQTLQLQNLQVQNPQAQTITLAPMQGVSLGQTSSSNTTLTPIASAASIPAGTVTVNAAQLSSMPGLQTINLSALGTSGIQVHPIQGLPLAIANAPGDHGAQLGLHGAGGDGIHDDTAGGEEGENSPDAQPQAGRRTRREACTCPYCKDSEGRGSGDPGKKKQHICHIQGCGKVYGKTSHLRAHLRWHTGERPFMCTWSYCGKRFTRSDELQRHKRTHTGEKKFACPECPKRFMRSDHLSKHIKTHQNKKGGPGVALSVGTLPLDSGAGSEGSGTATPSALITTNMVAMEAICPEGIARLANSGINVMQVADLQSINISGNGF
Chain of Signal transducer and activator of transcription 3 (Homo sapiens) (P40763 whole entry, looked up, the tested form may be a part): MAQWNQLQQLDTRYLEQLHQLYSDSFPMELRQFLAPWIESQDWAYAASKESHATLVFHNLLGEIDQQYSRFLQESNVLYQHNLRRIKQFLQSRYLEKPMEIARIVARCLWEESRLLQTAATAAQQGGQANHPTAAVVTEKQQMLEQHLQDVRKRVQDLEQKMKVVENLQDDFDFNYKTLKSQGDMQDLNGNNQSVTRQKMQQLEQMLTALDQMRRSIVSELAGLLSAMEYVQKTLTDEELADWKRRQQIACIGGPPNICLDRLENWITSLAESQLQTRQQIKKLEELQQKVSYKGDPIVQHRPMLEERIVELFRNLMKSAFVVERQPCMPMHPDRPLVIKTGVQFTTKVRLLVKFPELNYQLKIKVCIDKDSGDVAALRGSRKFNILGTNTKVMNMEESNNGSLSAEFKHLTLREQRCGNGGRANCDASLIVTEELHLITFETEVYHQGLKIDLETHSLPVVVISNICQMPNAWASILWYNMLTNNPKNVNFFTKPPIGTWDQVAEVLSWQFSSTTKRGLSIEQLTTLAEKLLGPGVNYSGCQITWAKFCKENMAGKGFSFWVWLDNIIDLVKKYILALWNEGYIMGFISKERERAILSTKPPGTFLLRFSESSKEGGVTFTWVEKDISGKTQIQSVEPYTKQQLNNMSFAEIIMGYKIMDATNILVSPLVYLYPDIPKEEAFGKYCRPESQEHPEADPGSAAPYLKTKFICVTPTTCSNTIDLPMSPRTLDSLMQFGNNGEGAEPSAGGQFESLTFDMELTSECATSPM

For `C=CC(=O)OCCCC`, the call in [1], in [2], in [3], in assay [4], in assay [5] and in assay [6] was inactive. Moreover, the outcome in assay [7], in assay [8] and in assay [9] was inactive.

As usually defined, the AC50 is the concentration at which the activity in the assay is half-maximal. On to `CC1(C)O[C@@H]2[C@@H](CO[C@@]3(COS(N)(=O)=O)OC(C)(C)O[C@@H]23)O1`, for which the AC50 in assay [1] is 57.9 µM (active). Moreover, the compound was called inactive in assay [2], in [3], in [4], in assay [5], in assay [6] and in assay [7]. Moreover, the result in [8] and in [9] was inactive.

Turning to `CCCCSCCCC`, the call in [1], in [2], in assay [3], in assay [4], in assay [5] and in assay [6] was inactive. Further, the result in assay [7] and in assay [8] was inactive.

As for `O=P(O)(O)O`, the compound was called inactive in [1], in assay [2], in assay [3], in [4], in [5] and in assay [6]. Besides, the compound was called inactive in assay [7], in assay [8] and in assay [9].

As to `CSc1c(Cl)c(Cl)c(Cl)c(Cl)c1Cl`, the concentration at half-maximal activity (AC50) was 2.94 µM (active) in [1], 72.8 µM (active) in assay [4], 135 µM (active) in assay [5] and 50.3 µM (active) in assay [8]. Moreover, the result in assay [2], in assay [3], in [6], in assay [7] and in assay [9] was inactive.

Regarding `C=C(C)[C@@H]1CC=C(C)C(=O)C1`, the AC50 in assay [1] was 25.5 µM (active). Moreover, the compound was called inactive in [2], in [3], in assay [4], in assay [5], in [6] and in [7]. Besides, the outcome in [8] and in assay [9] was inactive.

Regarding `CCCC(C)=O`, the compound was classed as inactive in [1], in [2], in [3], in assay [4], in [6] and in assay [7]. Besides, the result in [8] and in assay [9] was inactive.

On to `OCC#CCO`, for which the outcome in assay [1], in [2], in assay [3], in assay [4], in assay [5] and in assay [6] was inactive. Also, the outcome in [7], in assay [8] and in assay [9] was inactive.

With `CCCCCCCCN1CCCC1=O`, the AC50 in [1] is 26.2 µM (active); in assay [6] it was 168 µM (active). Further, the result in [2], in [3], in assay [4], in [5], in assay [7] and in assay [8] was inactive. In addition, the compound was classed as inactive in [9].

Take `Nc1ccc2c(O)cc(S(=O)(=O)O)cc2c1`: the compound was classed as inactive in [1], in assay [2], in [3], in [4], in [5] and in [6]. For the same compound, the compound was called inactive in assay [8] and in assay [9].

On to `C=CCCCCCCCCCC`, for which the outcome in [1], in [2], in assay [4], in [5], in assay [6] and in assay [7] was inactive. For the same compound, the compound was classed as inactive in assay [8] and in assay [9].

In the case of `Cc1cc(S(=O)(=O)O)ccc1N=Nc1c(O)ccc2ccccc12`, the outcome in [1], in [3], in [4], in assay [5], in [6] and in assay [7] was inactive. Moreover, the compound was called inactive in [8] and in assay [9]. Moreover, the AC50 in assay [2] was 4.16 µM (active).

With `COc1ccc(CCC(C)=O)cc1`, the result in [1], in [2], in [3], in assay [4], in assay [6] and in assay [7] was inactive. The result in assay [8] and in assay [9] was inactive.

Consider `c1ccc(Oc2ccccc2)cc1`, for which the concentration at half-maximal activity (AC50) in assay [1] is 25.1 µM (active). The compound was called inactive in [2], in assay [3], in assay [4], in [6], in assay [7] and in [8]. In addition, the result in [9] was inactive.

For `OCCOCCN1CCN(C2=Nc3ccccc3Sc3ccccc32)CC1`, the AC50 in assay [1] was 7.41 µM (active). For the same compound, the compound was called inactive in [2], in assay [3], in assay [4], in assay [6], in assay [7] and in [8]. Besides, the compound was called inactive in assay [9].

Take `O=C(Nc1ccc2c(c1)Cc1ccccc1-2)C(F)(F)F`: the values for the half-maximal activity concentration (AC50) in assay [1] and in assay [2] were 27.7 µM (active) and 17.5 µM (active), respectively. Also, the result in assay [3], in assay [4], in assay [5], in assay [6], in assay [7] and in assay [8] was inactive. Besides, the compound was called inactive in assay [9].

For `Nc1ccc(NCCO)c([N+](=O)[O-])c1`, the outcome in assay [1], in assay [2], in [3], in assay [4], in [5] and in assay [6] was inactive. The outcome in assay [8] and in [9] was inactive.

For `C=C(C)C1CC=C(C)C(=O)C1` (centres undefined), the AC50 in assay [1] is 33.4 µM (active). Moreover, the result in assay [2], in assay [3], in assay [4], in [5], in assay [6] and in [7] was inactive. Moreover, the result in assay [8] and in assay [9] was inactive.

As to `COc1ccccc1N=Nc1c(S(=O)(=O)O)cc2cc(S(=O)(=O)O)cc(NC(C)=O)c2c1O`, in assay [1], the half-maximal activity concentration (AC50) is 25.7 µM (active). The result in assay [2], in assay [3], in [4], in [5], in assay [6] and in assay [7] was inactive. Moreover, the call in [8] and in assay [9] was inactive.

Take `CCC1(c2ccccc2)C(=O)NCNC1=O`: the call in assay [1], in assay [2], in assay [3], in assay [4], in assay [5] and in [6] was inactive. Further, the compound was called inactive in [7], in assay [8] and in assay [9].

`COS(=O)(=O)O`: the compound was classed as inactive in [1], in [2], in [3], in assay [4], in assay [5] and in [6]. Moreover, the compound was called inactive in [7], in assay [8] and in assay [9].

As to `COc1cc(CCC(C)=O)ccc1O`, the result in assay [1], in assay [2], in assay [3], in [4], in assay [5] and in [6] was inactive. Also, the call in assay [7], in [8] and in assay [9] was inactive.

Turning to `CCCCCCCCc1ccc(S(=O)(=O)O)cc1`, the call in assay [1], in assay [2], in [3], in assay [6], in assay [8] and in assay [9] was inactive. Besides, the AC50 is 186 µM (active) in assay [4] and 159 µM (active) in [5].

For the compound `CCCCC1CCC(O)CC1` (centres undefined), the call in assay [1], in [2], in assay [3], in assay [4], in [5] and in [6] was inactive. The result in [7], in assay [8] and in assay [9] was inactive.

Consider `OC[C@H]1O[C@@H]2O[C@H]3[C@H](O)[C@@H](O)[C@@H](O[C@H]4[C@H](O)[C@@H](O)[C@@H](O[C@H]5[C@H](O)[C@@H](O)[C@@H](O[C@H]6[C@H](O)[C@@H](O)[C@@H](O[C@H]7[C@H](O)[C@@H](O)[C@@H](O[C@H]8[C@H](O)[C@@H](O)[C@@H](O[C@H]9[C@H](O)[C@@H](O)[C@@H](O[C@H]1[C@H](O)[C@H]2O)O[C@@H]9CO)O[C@@H]8CO)O[C@@H]7CO)O[C@@H]6CO)O[C@@H]5CO)O[C@@H]4CO)O[C@@H]3CO`, for which the half-maximal activity concentration (AC50) in assay [1] was 22.4 µM (active). Moreover, the compound was called inactive in [2], in [3], in [4], in assay [5], in [6] and in assay [7]. The result in assay [8] and in assay [9] was inactive.

Take `CCCC(=O)C(CC)Sc1ccoc1C` (centres undefined): the AC50 in assay [1] is 5.68 µM (active). Besides, the result in assay [2], in assay [4], in assay [5], in assay [6], in assay [7] and in assay [8] was inactive. For the same compound, the call in assay [9] was inactive.

The values are drawn from PubChem BioAssay (EPA / NIEHS).
